MEKK2 WT-MEK5: modulators of MEK5 binding to wildtype MEKK2, primary screen, biochemical, multiplex bead flow cytometry, Alexa488-MEK5; Mitogen-activated protein kinase kinase kinase 2 (Homo sapiens), Q9Y2U5; Alexa488-MEK5 binding to MEKK2 WT; actives lie on both sides; binding response (% of control), % at 10 µM; actives 1.1% (n = 290,000); in the data active = binding response below about 67% or above about 130%
DNA FID counter: compounds displacing fluorescent DNA intercalator, primary screen, artefact control for HCV NS3 helicase inhibitor project, biochemical, FID fluorescence; DNA fluorescent intercalator displacement; inhibition, % at 7.9 µM; actives 0.17% (n = 290,000); in the data active = inhibition above about 37%;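 note: 0% = vehicle and 100% = reference compound; higher means more ethidium bromide displaced from hairpin DNA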
MEKK3 PB1 HTS: modulators of MEKK3-MEK5 PB1 binding, primary screen, biochemical, wildtype MEKK3, multiplex bead flow cytometry, Alexa488-MEK5; AID 1529, 2009; binding response (% of control), % at 10 µM; Mitogen-activated protein kinase kinase kinase 3 (Homo sapiens), Q99759; actives 1.4% (n = 290,000); bead-based flow cytometry, Alexa488-MEK5 binding to MEKK3; actives lie on both sides; 0 = blocked by unlabeled MEK5, 100 = vehicle;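 active = binding response more than 3 SD above or below the average of its plate-row segment, actives on both sides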;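 note: Alexa488 bead fluorescence after subtracting the streptavidin-only scavenger bead signal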
dFosB act-1: activators of delta FosB homodimer, primary screen, biochemical, fluorescence polarization, TAMRA-CDK5 oligo, single point; purified delta FosB; percent of positive-control signal above neutral wells; activation, % at 25 µM; actives 0.99% (n = 340,000); AID 493131, 2011;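 active = mean activation above about 17%, with every replicate also reaching it, limit read from the data, passing the limit was not always enough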
Target sequence (P13346 whole entry, looked up): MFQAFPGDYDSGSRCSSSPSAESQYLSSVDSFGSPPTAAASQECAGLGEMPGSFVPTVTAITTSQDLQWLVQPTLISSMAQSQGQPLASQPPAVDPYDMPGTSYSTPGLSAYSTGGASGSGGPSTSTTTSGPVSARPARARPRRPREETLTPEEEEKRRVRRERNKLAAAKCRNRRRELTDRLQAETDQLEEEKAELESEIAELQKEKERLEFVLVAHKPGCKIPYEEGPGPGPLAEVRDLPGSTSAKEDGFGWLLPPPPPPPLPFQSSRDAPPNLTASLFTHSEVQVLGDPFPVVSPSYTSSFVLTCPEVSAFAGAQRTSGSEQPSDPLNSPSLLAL
MEKK2 mut-MEK5: MEK5 binding signal on mutant MEKK2 PB1, primary screen, biochemical, multiplex bead flow cytometry, Alexa488-MEK5. percent response, % at 10 µM. actives 0.35% (n = 290,000). Alexa488-MEK5 binding to MEKK2 mutant; in the data active = percent response above about 24%, passing the limit was not always enough
dFosB act-2: activators of mouse delta FosB DNA binding, confirmation, biochemical, fluorescence polarization, TAMRA-CDK5 oligo, cherry-picked samples. shares compounds with dFosB act-1. purified delta FosB; normalised: neutral wells 0, positive control 100. activation, % at 24.9 µM. 2,400 tested, under 10 active. AID 588690, 2011;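 active = highest replicate activation at or above 34% and every replicate reaching that threshold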;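 note: higher polarization means more probe DNA bound by delta FosB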
The depositor's hits bear a star; u = inconclusive; x = no result given. An excerpt weighted towards active compounds, which were near 2.9% of everything screened.

SMILES	MEKK2 WT-MEK5	DNA FID counter	MEKK3 PB1 HTS	dFosB act-1	MEKK2 mut-MEK5	dFosB act-2
COc1ccc(C)cc1NC(=O)Nc1ccc2c(c1)CCC2	110.0	-6.5	105.0	23.4*	3.0	0.9
O=C1C2C3C=CC(C3)C2C(=O)N1CCCCCCN1C(=O)C2C3C=CC(C3)C2C1=O (configuration not stated)	84.0	-25.4	90.0	-7.7	-17.0	x
Cc1ccc(S(=O)(=O)CCC(=O)OC(C)c2nnc(-c3cccs3)o2)cc1 (configuration not stated)	x	x	x	-3.3	x	x
COc1ccc(N2C(=O)c3ccccc3NC2c2ccc(OC)c(Cn3nnc4ccccc43)c2)cc1 (configuration not stated)	96.0	-17.5	115.0	30.2*	0.0	-0.2
COc1cc(OC)c(C2NC(=O)CCC2[N+](=O)[O-])cc1OC (configuration not stated)	111.0	-5.2	114.0	-5.1	14.0	x
COC(=O)C(C(=O)OC)C1C=CCN(C(C)=O)C1 (configuration not stated)	x	x	x	-11.8	x	x
O=S(=O)(c1cccc2cccnc12)N1CCCCC1	105.0	-10.9	104.0	-1.9	5.0	x
Cc1cccc(NC(=O)/C(C#N)=C/c2cn(CC(=O)NCc3ccco3)c3ccccc23)c1C	100.0	-18.7	105.0	37.3*	3.0	0.1
N#CNC(=Nc1cccc(Cl)c1)Oc1ccccc1	104.0	-3.0	100.0	-3.4	1.0	x
C/C(=N/NC(=O)c1cccs1)c1ccc(NC(=O)COc2ccc(Cl)cc2)cc1	102.0	-3.3	101.0	31.8*	5.0	5.4
COc1ccc2cc1Oc1ccc(cc1)C[C@H]1c3cc(c(OC)cc3CCN1C)Oc1c(OC)c(OC)cc3c1[C@H](C2)N(C)CC3	117.0	x	116.0	25.9*	14.0	u
Nc1ncnc2c1ncn2C1OC(C(=O)NC2CC2)C(O)C1O (configuration not stated)	x	x	x	-0.1	x	x
CN(C)CCCN(C(=O)CCc1ccccc1)c1nc2c(F)cccc2s1	118.0	34.9	98.0	-15.0	-1.0	x
O=C(NCc1ccccc1Br)c1ccncc1	107.0	-4.0	100.0	1.5	7.0	x
N#Cc1ccc(C23CC4(C2)[C@H](CN(Cc2ccc(-c5ccccc5)cc2)[C@@H]4c2ccccc2)C3c2ccc(Cl)nc2)cc1 (some centres not stated)	92.0	x	112.0	16.8*	9.0	4.1
CCCCN(C(=O)CCCc1nc2ccccc2c(=O)[nH]1)c1c(N)n(CC(C)C)c(=O)[nH]c1=O	x	x	x	-7.4	x	x
Cc1ccc(OCCC(=O)N(CCC(C)C)c2c(N)n(Cc3ccccc3)c(=O)[nH]c2=O)cc1	x	x	x	24.2*	x	-2.4
CCCCc1nnc(NC(=O)CCS(=O)(=O)c2ccc(Cl)cc2)s1	x	x	x	24.3*	x	2.2
O=C(N/N=C/c1ccc(F)cc1)c1cc(-c2ccc3c(c2)OCO3)n[nH]1	99.0	-6.7	106.0	29.0*	0.0	-2.5
C/C(=N\NC(=O)c1c(Cl)c(C)nn1C)c1cccc(NC(=O)COc2ccccc2)c1	99.0	-14.3	99.0	28.5*	0.0	-1.7
O=C(N/N=C\C=C\c1ccc(Br)cc1)c1ccc2c(c1)OCO2	81.0	-9.9	91.0	24.3*	-6.0	3.5
Nc1nc(Nc2ccccc2)nc(NCc2ccco2)c1[N+](=O)[O-]	99.0	5.3	105.0	26.6*	-2.0	3.7
Cc1c(C(=O)Nc2ccc(-c3nnc4n3CCCCC4)cc2)oc2c1ccc1ccccc12	102.0	-6.2	105.0	32.2*	-1.0	3.6
Cc1cc(Br)cc2c1NC(=O)C2(O)CC(=O)c1ccco1 (configuration not stated)	99.0	0.8	100.0	2.6	-3.0	x
COc1ccc(C(CCNCc2ccc(OC(C)C)cc2)C(C)C)cc1 (configuration not stated)	126.0	22.5	102.0	x	15.0	x
Cc1ccn(CC(=O)N2CCCC(N3CCN(Cc4ccc5c(c4)OCO5)CC3)C2)n1 (configuration not stated)	114.0	-3.1	106.0	1.3	10.0	x
C/C(=N\O)C1CC(CC(=O)O)C1(C)C (configuration not stated)	100.0	-5.3	98.0	-3.1	11.0	x
C/C(=N\NC(=O)c1c(Cl)c(C)nn1C)c1ccc(NC(=O)C2CCC2)cc1	108.0	-36.2	102.0	1.0	5.0	x
